Screens as filed in PubChem BioAssay.
Only some compounds are listed: those with a hit (about 1.3% of all), similar ones and a draw of the others.
S1P2 ag = activates the human S1P2 receptor | activation, % at 4.5 µM | 97,000 tested, 0.46% active | S1P2-expressing cell line, agonist reporter read-out; in the data active = activation above about 16%
Smad3 FoxH1 inh = blocks human Smad3 binding to FoxH1 peptide | 88,000 tested, 0.29% active | TR-FRET Smad3/Dy647-FoxH1 peptide binding, europium anti-His | inhibition, % at 25 µM;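 active = compounds that reduce the energy-transfer binding signal between the protein and its labelled peptide by more than half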
Target sequence (P84022 whole entry, looked up): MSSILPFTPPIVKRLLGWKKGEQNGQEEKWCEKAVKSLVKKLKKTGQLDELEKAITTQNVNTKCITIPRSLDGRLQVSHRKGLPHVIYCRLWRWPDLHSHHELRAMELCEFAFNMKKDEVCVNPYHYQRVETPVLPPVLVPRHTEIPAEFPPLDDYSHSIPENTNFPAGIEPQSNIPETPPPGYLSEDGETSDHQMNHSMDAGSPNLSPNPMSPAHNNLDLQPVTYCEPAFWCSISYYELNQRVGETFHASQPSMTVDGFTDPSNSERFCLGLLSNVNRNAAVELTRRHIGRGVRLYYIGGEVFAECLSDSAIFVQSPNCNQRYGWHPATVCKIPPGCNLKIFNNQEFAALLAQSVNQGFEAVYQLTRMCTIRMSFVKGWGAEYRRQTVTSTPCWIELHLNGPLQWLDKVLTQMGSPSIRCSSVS
GALR2 ag = agonists of human galanin receptor 2 (GALR2). 140,000 tested, 0.48% active. activation, % (test concentration not listed). GALR2-expressing cells, agonist activation read-out; in the data active = activation above about 5%, passing the limit was not always enough
S1P2 blocker = blocks the human S1P2 receptor | O95136 | inhibition, % at 5 µM | cell-based S1P2 antagonist assay, inhibition at 5 uM | 97,000 tested, 0.21% active; in the data active = inhibition above about 45%;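 also: CRE beta-lactamase reporter cells expressing human S1P2 stimulated with S1P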
GALR2 blocker = antagonists of human galanin receptor 2 (GALR2). O43603. inhibition, % at 4 µM. 140,000 tested, 0.39% active. AID 828. GALR2-expressing cells, antagonist mode; in the data active = inhibition above about 27%;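 also: cells stimulated with galanin 1-16 at roughly its EC80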
Candida biofilm = kills Candida albicans biofilms. inhibition, % at 6 µM. C. albicans biofilm + clotrimazole, Alamar Blue. 85,000 tested, 0.14% active;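 active = inhibition above 20%; inactive = inhibition below 20%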;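 also: preformed 24 hr biofilms exposed to compound for 48 hr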
A number is an active result; . = inactive; / = no result given; [ ] = another dose, or the depositor's remark.

SMILES	S1P2 ag	Smad3 FoxH1 inh	GALR2 ag	S1P2 blocker	GALR2 blocker	Candida biofilm
Cc1cccc(C(=O)NC2CC3CCCC(C2)N3C(=O)NC2CCCCC2)c1 (configuration not stated)	66	/	.	.	.	/
CN1CCC[C@H]1c1cccnc1.O=C(O)c1ccccc1O.O=C([OH2+])c1ccccc1O.O=C([OH2+])c1ccccc1O.O=C([OH2+])c1ccccc1O.[Mn]	/	.	/	/	/	/
O=C(CCCCCN1C(=O)c2ccccc2C1=O)NCc1ccccn1	.	.	.	.	.	.
CC1(C)CCCN(C(=O)c2coc(=O)c(Br)c2)C1	.	60.5	.	.	.	.
O=C1C(=O)c2ccc(-c3ccccc3)cc2-c2ccccc21	.	66[fluorescence artefact?]	.	.	.	.
CNc1nc(Nc2ccc(Br)cc2)nc(N)c1[N+](=O)[O-]	/	/	5.3	/	.	/
Cc1ccc(S(=O)(=O)CCC(=O)N2CCc3ccccc32)cc1	42	.	.	.	.	.
N#C/C(=C/c1ccc(N2CCCCCC2)o1)c1ccc(F)cc1	.	.	.	79.5	36.5	.
COCCCn1c(=N)c(C(=O)NC2CCCCC2)cc2c(=O)n3ccccc3nc21	32	.	16	.	.	.
Cc1ccc2oc(=O)c3cnn(CC(=O)N4CCCc5ccccc54)c3c2c1	.	.	.	.	.	.
O=C(O)/C=C/C(=O)Nc1ccc2c(c1)C(=O)c1cc(F)ccc1-2	/	.	/	/	/	/
COc1cc2c(cc1OC)-c1cc(OCc3ccccc3Cl)nc(=O)n1CC2	29	.	.	.	.	.
Cc1ccc(Cn2cccc(-c3nc4ccccc4s3)c2=O)cc1	77	/	65	.	.	/
COC(=O)[C@H]1CCCN1C(=O)Nc1cccc(Oc2c(F)c(F)c(F)c(F)c2F)c1	.	.	14	.	.	.
O=C(O)[C@@H]1[C@H]2C[C@@H]3[C@@H](OC(=O)[C@@H]31)[C@H]2Br	/	.	/	/	/	/
CS(=O)(=O)c1ccc2nc(NC(=O)Nc3ccc(Cl)c(Cl)c3)sc2c1	/	/	.	/	.	/
Cc1cc(/C=C(/C#N)c2nc3ccccc3[nH]2)c(C)n1-c1cccc([N+](=O)[O-])c1	30.2	.	.	.	.	.
N#Cc1cc2c(nc1SCC(=O)N1CCCCC1)CCCC2	32	.	.	.	.	.
COc1ccc2cc1Oc1ccc(cc1)C[C@H]1c3c(cc(OC)c4c3Oc3cc5c(cc3O4)CCN[C@H]5C2)CCN1C	/	.	/	/	/	/
O=C1C2[C@@H](c3ccccc3)N[C@@H](c3ccccc3)C1[C@@H](c1ccccc1)N[C@H]2c1ccccc1	/	.	/	/	/	/
COC(=O)c1ccc(COC(=O)c2ccc(N(C)C)cc2)cc1	.	.	.	.	.	.
CC1=CC2=NC(=O)/C(=C\c3cc(C)n(-c4ccccc4)c3C)C(=N)N2O1	/	/	.	/	.	/
NC(=O)c1oc2ccccc2c1NC(=O)C1CCCCC1	/	.	.	/	.	21
CC(C)Cn1cnc2c(c(-c3ccccc3)c(-c3ccccc3)n2Cc2ccco2)c1=N	.	.	.	.	.	.
N#CCSc1nc2cc(C(=O)N3CCC(C(N)=O)CC3)ccc2c2nc3ccccc3n12	36.7	.	.	.	.	.
SMILES	S1P2 ag	Smad3 FoxH1 inh	GALR2 ag	S1P2 blocker	GALR2 blocker	Candida biofilm
Cc1cc(C)n2c(Br)c(CSc3nc4ccccc4o3)nc2n1	17	.	.	.	.	.
COc1ccc(C(C)(C)C)cc1NC(=S)NCCN1CCOCC1	/	/	.	/	.	/
NC(=O)c1cc2ccc(O)cc2oc1=Nc1ccccc1	/	/	.	/	.	/
CCOc1ccc(NC(=O)CN(c2ccc([N+](=O)[O-])cc2)S(=O)(=O)c2ccccc2)cc1	/	/	.	/	.	/
Cc1nc2c(n1C1CCCCC1)C(=O)c1ccccc1C2=O	.	/	.	.	.	/
N=c1c(C(=O)NCc2ccco2)cc2c(=O)n3ccccc3nc2n1Cc1ccc(Cl)cc1	29	.	5.2	.	.	.
CCN(CC)c1nc(-c2ccc(Cl)cc2)cc(C(F)(F)F)c1C#N	.	/	.	.	.	/
Cc1ccc(C(=O)NC2CCSC2=O)cc1 (configuration not stated)	.	54[fluorescence artefact?]	.	.	.	.
O=C1N/C(=C\c2ccc(N3CCOCC3)c(F)c2)C(=O)N1Cc1ccccc1	.	/	.	.	.	/
CCn1c(C)nc2cc(C(=O)OC(C(F)(F)C(F)F)C(F)(F)C(F)F)ccc21	.	.	.	70.1	.	.
CCN(CC)CCN1C(=O)C(=O)/C(=C(/O)c2ccc(C)cc2)C1c1cccnc1 (configuration not stated)	/	.	/	/	/	.
Cc1ccc(CNC(=O)c2cc3c(=O)n4ccccc4nc3n(CC3CCCO3)c2=N)cc1 (configuration not stated)	/	.	8.3	/	.	.
Nc1ncnc2c1ncn2[C@H]1O[C@@H](C(=O)OCCO)[C@H](O)[C@H]1O	/	.	/	/	/	/
O=C(Nc1ccc(Oc2ccc3c(c2)C(=O)N(c2ccc(O)cc2)C3=O)cc1)c1cccs1	/	/	.	/	.	/
Cc1noc2ncnc(Sc3ccccc3Cl)c12	.	.	.	55.3	.	.
CCOCCCn1c(=NC(=O)c2cccnc2)c(C(=O)OCC)cc2c(=O)n3ccccc3nc21	.	.	6.0	.	.	.
O=C1C(Cl)=C(Nc2ccc(S(=O)(=O)Nc3ccccn3)cc2)C(=O)c2ccccc21	/	99.3	/	/	/	/
COc1ccc2nc(SCc3nc(N)nc(Nc4ccccc4)n3)[nH]c2c1	17	.	.	.	.	.
O=C(NCCC(=O)N1CCN(c2ncccn2)CC1)c1ccccc1Cl	.	/	.	.	.	/
Cc1ccc(C)c(N(CC(=O)N/N=C/c2ccc(-c3ccc([N+](=O)[O-])cc3)o2)S(=O)(=O)c2ccccc2)c1	.	/	.	67	.	/
CC(=O)c1nn(-c2cccc(Br)c2)cc1C(=O)c1ccc(Cl)cc1	/	/	7.5	/	.	/
Cc1ccc(C)c(/C(=N/N=C(N)N)C2CC2)c1	/	.	/	/	/	/
CCCOc1ccc(C(=O)NCC(c2ccco2)N(C)C)cc1 (configuration not stated)	/	/	.	/	.	/
Fc1cccc(Cl)c1/C=N/N=C1c2ccccc2-c2ccccc21	/	59	/	/	/	/
CS(=O)(=O)c1ccc2nc(NC(=O)Nc3cccc(Cl)c3)sc2c1	.	/	.	47	.	/
SMILES	S1P2 ag	Smad3 FoxH1 inh	GALR2 ag	S1P2 blocker	GALR2 blocker	Candida biofilm
Cc1noc2ncnc(Oc3ccccc3)c12	.	/	.	.	.	/
NC(=O)c1cc2ccc(O)cc2oc1=NCc1ccccc1	/	/	45	/	.	/
O=C(O)CCC(=O)N1CCN(c2nc(-c3ccccc3Cl)c3cc(Br)ccc3n2)CC1	16	.	.	.	.	.
CCOC(=O)c1ccccc1NC(=O)c1cccs1	.	.	.	.	.	.
O=C(N/N=C/c1cc(Cl)ccc1O)c1ccc(Br)cc1	/	/	.	/	.	/
COc1ccc(-c2nn(-c3ccccc3)cc2/C=N/NC(=O)c2ccc(Br)o2)cc1	.	/	.	47	.	/
O=C1c2cccc(O)c2C(=O)c2c(O[C@@H]3O[C@H](CO)[C@@H](O)[C@H](O)[C@H]3O)cccc21	/	70	/	/	/	/
CC12CCC(C/C1=N\N=C1\NC(=O)/C(=C\c3ccc(Cl)cc3)S1)C2(C)C (configuration not stated)	/	/	.	/	.	/
NNC(=O)Cc1cccnc1	/	.	/	/	/	/
